For test [1], the system named is Molm13. Briefly: cell viability relative to DMSO control (bortezomib = 0%); higher = less growth inhibition. The following applies: 10 nM; 72 h. A digest of the protocol:
(§1)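 Acute myeloid leukemia cells were plated at 1000 cells per well in 50 µL onto a 679-compound library of approved and investigational agents in 384-well plates and exposed to a single 10 nM dose for 72 h, in duplicate. Cell viability was measured by CellTiter-Glo luminescence on an EnVision reader. Readings were scaled to percentages by per-plate linear regression, with DMSO-treated cells set at 100% and positive-control-treated cells at 0%.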

The test system of test [2] is Mv4-11. The description is as above. Conditions: 10 nM; 72 h. A digest of the protocol:
as §1

These results are taken from the supplement of paper PMC8699584.

Values joined by “and” are separate entries in the source; they are usually repeats but may differ in a detail not shown here. Identical values can stand only once. Counter-ions that a name gives are not always drawn. ± gives the standard deviation of the averaged measurements.

Consider `CC(=O)c1c(C)c2cnc(Nc3ccc(N4CCNCC4)cn3)nc2n(C2CCCC2)c1=O` [Palbociclib], for which the cell viability in test [1] was 90.4 ± 13%; in test [2] it was 113 ± 9.9%.
Take `O=C(Nc1ccc(-c2ccnc(Nc3ccc(N4CCOCC4)cc3)n2)cc1)C1CCCN1` (stereo not given): the figures for the cell viability in test [1] and in test [2] were 107 ± 16% and 95.7 ± 4.2%, respectively.
With `C[C@H]1[C@H](C)CC[C@]2(C(=O)O)CC[C@]3(C)C(=CC[C@@H]4[C@@]5(C)C[C@@H](O)[C@H](O)C(C)(C)[C@@H]5CC[C@]43C)[C@H]12` [Corosolic acid], the cell viability in test [1] amounted to 113 ± 26%; in test [2], 106 ± 11%.
The corresponding values for `COc1cc(OC)c(C=C2C(=O)Nc3ccccc32)c(OC)c1` are 104 ± 6.9% and 100 ± 12%.
The corresponding values for `COc1cc(CCc2cc(NC(=O)c3ccc(N4CC(C)NC(C)C4)cc3)n[nH]2)cc(OC)c1` (stereo not given) are 102 ± 17% and 99.5 ± 2%.
As to `NCC(=O)Nc1ccc(-n2nc(C(F)(F)F)cc2-c2ccc3c(ccc4ccccc43)c2)cc1`, the cell viability in test [1] was found to be 114 ± 8.5%; in test [2], 101 ± 12%.
The corresponding values for `O=c1ccc2ccccc2o1` [Coumarin] are 114 ± 8% and 114 ± 24%.
The corresponding values for `CC#CC(=O)N1CCC[C@H]1c1nc(-c2ccc(C(=O)Nc3ccccn3)cc2)c2c(N)nccn12` [Acalabrutinib] are 111 ± 8.4% and 125.6 ± 1.1%.
The corresponding values for `CN1CCN(CCCNc2ncc(Cl)c(-c3cc4c(C(=O)NC5CC5)cccc4s3)n2)CC1` are 110 ± 3.6% and 109 ± 13%.
For `CCCCCCCCCCCCC/C=C/[C@H](O)[C@@H](N)CO` [L-threo-Sphingosine C-18], the cell viability in test [1] stood at 94 ± 9.1%; in test [2], 113 ± 2.5%.
The corresponding values for `Nc1n[nH]c(N)c1N=Nc1ccc(O)cc1` are 117 ± 6.2% and 110 ± 14%.
For the compound `Nc1ncnc2c1c(-c1cccc(OCc3ccccc3)c1)cn2C1CC(CN2CCC2)C1` (stereo not given) [NVP-AEW541 (hydrochloride)], the results for the cell viability in test [1] and in test [2] were 110 ± 11% and 90.7 ± 25%, respectively.
The corresponding values for `O=C(NCc1cccc(O)c1)c1cc2cc(F)ccc2[nH]1` are 113 ± 3.2% and 114 ± 1.2%.
On to `Cn1c(=O)n(-c2ccc(C(C)(C)C#N)cc2)c2c3cc(-c4cnc5ccccc5c4)ccc3ncc21` [BEZ235 (NVP-BEZ235, Dactolisib)], for which the cell viability in test [1] was found to be 113 ± 7.9%; in test [2] it was 102 ± 6.4%.
The corresponding values for `CC1(C)CNc2cc(NC(=O)c3cccnc3NCc3ccncc3)ccc21` [Motesanib (AMG-706)] are 106 ± 20% and 107 ± 5.2%.
The like results for `O=C(O)CCC(=O)Nc1ccc(Br)cn1` [Bikinin] were, in that order, 92.5 ± 2.2% and 99.9 ± 1.9%.
The corresponding values for `Cc1nc(Nc2cnn(C3CCNCC3)c2)nc2c1N(C)C(=O)c1cc3ccccc3cc1N2C` are 95.6 ± 2.2% and 104.2 ± 0.14%.
`CCOc1cc2ncc(C#N)c(Nc3ccc(F)c(Cl)c3)c2cc1NC(=O)/C=C/CN(C)C` [Pelitinib (EKB-569)]: the figures for the cell viability in test [1] and in test [2] were 104 ± 12% and 104 ± 3.4%, respectively.
As for `C[C@@H](N)[C@H]1CC[C@H](C(=O)Nc2ccncc2)CC1`, the cell viability in test [1] is 93.8% and 107%; in test [2], 100% and 112%.
On to `CN(N=O)C(=O)N[C@@H](C=O)[C@@H](O)[C@H](O)[C@H](O)CO` [Streptozocin], for which the cell viability in test [1] was found to be 89.4 ± 24%; in test [2], 108 ± 4.5%.
The corresponding values for `Cc1[nH]c(/C=C2\C(=O)Nc3ccc(S(=O)(=O)N(C)c4cccc(Cl)c4)cc32)c(C)c1C(=O)N1CCN(C)CC1` are 104 ± 22% and 107 ± 13%.
The like results for `COc1cc(Nc2ncc3c(n2)-c2ccc(Cl)cc2C(c2c(F)cccc2OC)=NC3)ccc1C(=O)O` [MLN8237(Alisertib)] were, in that order, 99.5 ± 6.3% and 114 ± 4.2%.
The corresponding values for `Cc1cccc(/C=N/Nc2cc(N3CCOCC3)n3nc(-c4ccncc4)cc3n2)c1` are 95.5 ± 11% and 122 ± 4.4%.
For `CNC(=O)c1ccccc1Nc1nc(Nc2ccc(N3CCNCC3)cc2)ncc1Cl`, the cell viability was 17.4 ± 13% in test [1] and 23 ± 6.8% in test [2].
The like results for `CCCCCCCCCCCCC/C=C/[C@@H](O)[C@H](CO)N(C)C` [N,N-Dimethylsphingosine] were, in that order, 108 ± 20% and 115 ± 6.7%.
The corresponding values for `Cc1c(NC(=O)OC[C@@H]2COCCN2)cn2ncnc(Nc3ccc4c(cnn4Cc4cccc(F)c4)c3)c12` are 105 ± 8% and 112 ± 11%.
On to `CCN(CC)CCNC(=O)c1c(C)[nH]c(/C=C2\C(=O)Nc3ccc(F)cc32)c1C` [Sunitinib (malate)], for which the cell viability turned out to be 50.3 ± 5.7% in test [1] and 63.4 ± 1.2% in test [2].
The corresponding values for `CN(c1ccccc1CNc1nc(Nc2ccc3c(c2)CC(=O)N3)ncc1C(F)(F)F)S(C)(=O)=O` are 112 ± 25% and 96.4 ± 15%.
The like results for `Cc1nc(Nc2ncc(C(=O)Nc3c(C)cccc3Cl)s2)cc(N2CCN(CCO)CC2)n1` [Dasatinib] were, in that order, 111 ± 29% and 114 ± 2.2%.
`O=S(=O)(c1cccc2cnccc12)N1CCCNCC1` [Fasudil (HA-1077) hydrochloride]: the cell viability was 91.5 ± 1.8% in test [1] and 104 ± 5% in test [2].
The corresponding values for `Cc1cc(N)c2ccccc2[n+]1CCCCCCCCCC[n+]1c(C)cc(N)c2ccccc21` [Dequalinium chloride] are 92.3 ± 15% and 96.3 ± 16%.
The like results for `Cn1ncc(Cl)c1-c1cc(C(=O)N[C@H](CN)Cc2cccc(F)c2)sc1Cl` [Afuresertib] were, in that order, 111 ± 4.8% and 113 ± 2.5%.
The like results for `COc1cc2ncnc(Sc3nnc(C)s3)c2cc1OC` were, in that order, 127 ± 30% and 115 ± 14%.
Consider `Cc1cc(C(C)Nc2ccccc2)c2nc(N3CCOCC3)cc(=O)n2c1` (stereo not given), for which the values for the cell viability in test [1] and in test [2] were 106 ± 18% and 100 ± 3.8%, respectively.
The like results for `Cn1cc(/C=C2\C(=O)Nc3cccnc32)c2ccccc21` were, in that order, 104 ± 17% and 107 ± 3.6%.
As for `COC(=O)c1ccc2c(c1)NC(=O)/C2=C(\Nc1ccc(N(C)C(=O)CN2CCN(C)CC2)cc1)c1ccccc1`, the cell viability in test [1] worked out at 87.7 ± 22%; in test [2], 99.8 ± 8.2%.
The corresponding values for `CC(=O)/C(C)=N/O` [2,3-Butanedione 2-Monoxime] are 79.4 ± 21% and 119 ± 7.6%.
The like results for `CNC(=O)c1ccc(Nc2ncc(C(F)(F)F)c(NCc3nccnc3N(C)S(C)(=O)=O)n2)cc1` were, in that order, 90.2 ± 16% and 99.5 ± 3.4%.
The corresponding values for `CO[C@@H]1[C@H](N(C)C(=O)c2ccccc2)C[C@H]2O[C@]1(C)n1c3ccccc3c3c4c(c5c6ccccc6n2c5c31)C(=O)NC4` are 76.2 ± 3% and 87.82 ± 0.66%.
In the case of `Cc1ccc(S(=O)(=O)/C=C/C#N)cc1`, the cell viability in test [1] was 87.5 ± 24%; in test [2], 98.8 ± 3.1%.
